From PubChem BioAssay
MCF10A rerep: inducers of DNA re-replication in MCF 10A breast cells; MCF 10A DNA re-replication, Hoechst nuclear intensity, 48 h; Potency, µM (series often up to 46.1 µM), for inactives: at the highest dose activity, positive = re-replication, most hits filed as activators; actives 2.9% (n = 350,000); AID 624296; note: % of control where 0% means no effect; nearly all actives have a fitted effect of over 50% in size
KB-3-1 cytotox: KB-3-1 parental cell cytotoxicity. KB-3-1 viability, CellTiter-Glo ATP luminescence, 72 h. Potency, µM (series often up to 46.1 µM), usual class: cytotoxic. actives 1.4% (n = 400,000). AID 1347075; note: % is set by controls: 0 for no effect and ±100 for the full control effect; nearly all actives have a fitted effect of over 60% in size
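Cytotoxicity measured as CellTiter-Glo luminescence after 72 h at 37 C. Compound titrations were pinned onto drug-naive KB-3-1 parental adenocarcinoma cells grown in DMEM with 10% FBS, and normalized data fitted to concentration-response curves.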
HT1080-NT tox: kills 2HG-producing HT-1080-NT fibrosarcoma cells. HT-1080-NT fibrosarcoma viability, CellTiter-Glo ATP luminescence, 48 h. actives 1.6% (n = 360,000). Potency, µM (titrated, usually from 46.1 µM), without a hit: top-dose activity, negative = less viability, hits mostly cytotoxic;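 note: NT is the 2HG producing partner of a matched IDH1 knockdown line; 0% = DMSO-treated cells and -100% = media-only wells without cells; nearly all actives have a fitted effect of over 55% in size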
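HT-1080-NT fibrosarcoma cells (2HG-overproducing), 750 cells/well in RPMI with 5% FBS, dosed after 2 h and incubated 48 h at 37C. CellTiter-Glo luminescence normalized to DMSO and no-cell wells; concentration-response curves fitted and classed.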
HT1080 IDH1KD tx: toxicity to HT-1080 IDH1 knockdown cells (counter line); HT-1080 IDH1 knockdown viability, ATP luminescence, 48 h; Potency, µM (doses to about 46.1 µM), for the others: at the top dose activity, negative = toxicity, most hits filed as cytotoxic; actives 2% (n = 360,000); AID 686971;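 note: 0% = DMSO wells and -100% = cell-free medium wells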
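Cytotoxicity counter-line: IDH1KD HT-1080, 48 h, CellTiter-Glo. Curves classed by r2, magnitude and activity.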
KB-V1 MDR tox: KB-V1 MDR subline cytotoxicity; Potency, µM (series often up to 46.1 µM), usual class: cytotoxic; KB-V1 MDR cells viability, CellTiter-Glo, 72 h; AID 1347076; actives 3.4% (n = 400,000); note: % is set by controls: 0 for no effect and ±100 for the full control effect; nearly all actives have a fitted effect of over 60% in size
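qHTS viability screen in drug-selected KB-V1 MDR cells: 72 h compound treatment at 37 degrees C, ATP luminescence end point.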
SW480 rereplic: induces DNA re-replication in SW480 colon adenocarcinoma cells | SW480 DNA re-replication, Hoechst DNA content imaging, 48 h | Potency, µM (highest dose often 46.1 µM), for the others: at the top dose re-replication activation, most hits filed as activators | actives 1.8% (n = 340,000) | AID 624297; note: % of control where 0% means no effect; nearly all actives have a fitted effect of over 55% in size
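Hoechst fluorescence of nuclei (405 nm excitation, 500-530 nm emission) measured by plate-scanning imager after 48 hr compound exposure at 37 C; re-replication scored as increased number of nuclei with elevated intensity.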
* marks the source's active call; other numbers are inactive results; i = inactive; u = inconclusive; x = no result shown; [ ] = another dose, or the depositor's remark. Most compounds without a hit are left out; they make up all but 8% or so of the library. Calls come from the whole dose curve; as a rule, active = well fitted curve in the direction sought with a large enough effect; inconclusive = small, poorly fitted or top-dose-only effect, or another doubt; inactive = no such curve, though single readings can be large; an effect the other way counts as inactive or inconclusive. Potency is the fitted concentration of half-maximal effect.

SMILES	MCF10A rerep	KB-3-1 cytotox	HT1080-NT tox	HT1080 IDH1KD tx	KB-V1 MDR tox	SW480 rereplic
COc1ccc(CC(N)c2csc(NC(=O)c3cc(C(C)(C)C)nn3Cc3ccccc3)n2)cc1 (stereo unspecified)	x	u	21µM*	21µM*	u	x
O=C(Cn1cnc2c(cnn2-c2ccccc2)c1=O)N1CCN(c2ccc(F)cc2)CC1	-2%	i	-6%	-2%	u	-5%
C=CCSCC1Nc2cc(Cl)c(S(N)(=O)=O)cc2S(=O)(=O)N1 (stereo unspecified)	0%	i	8%	-9%	i	15%
O=C(N/N=C\c1ccc([N+](=O)[O-])o1)C1COc2ccccc2O1 (stereo unspecified)	u	u	u	21µM*	i	u
COc1cc(C(=O)Nc2ccc3c(c2)N(C(=O)CCN(C)C)c2ccccc2CC3)cc(OC)c1OC	13µM*	i	u	u	u	u
COc1cc(/C=N/NC2=NCCCCC2)ccc1O	-5%	i	u	13%	i	-6%
CCOc1ccc(Nc2c3ccccc3nc3ccccc23)cc1	3.3µM*	5.2µM*	16µM*	12µM*	u	4.6µM*
Cn1c(CNc2ccccn2)c(C#N)c2ccccc21	-2%	i	-13%	-22%	23µM*	7%
CCOC(=O)c1sc2nccc(N(C)C)c2c1N=CNOCc1c(F)cccc1Cl	15µM*	i	-25%	-24%	u	u
O=C(C(Sc1ccccc1)c1ccccc1)N1CCOCC1 (stereo unspecified)	-6%	i	12%	12%	18µM*	u
O=[N+]([O-])c1cc(-c2cnc3ccccc3n2)ccc1Cl	-6%	i	-5%	-5%	i	-8%
COc1cc(-c2n[nH]c(=S)n2-c2ccccc2C(F)(F)F)cc(OC)c1OC	10%	i	-3%	15%	i	-4%
CC1CCN(c2ccc(NC(=S)NC(=O)c3ccc(-c4cccc([N+](=O)[O-])c4)o3)cc2)CC1	19%	i	u	6.3µM*	i	u
COc1ccc(/C=C/c2ccc3cccc(O)c3n2)c(OC)c1OC	1.6µM*	i	u	u	i	u
CC(C)CSc1nc(N2CCOCC2)c2c(c1C#N)CC(C)(C)SC2	u	i	-4%	-2%	i	3%
CN(CC(=O)NC1CCN(Cc2ccccc2)CC1)S(=O)(=O)c1ccc(Br)s1	14%	23µM*	-1%	2%	u	-6%
Cc1cc(NC(=O)c2ccc3c(c2)OCO3)ccc1NC(=O)c1ccco1	-16%	u	u	18µM*	u	2%
O=c1cc2oc3cc(O)c(O)cc3c(-c3ccccc3[N+](=O)[O-])c-2cc1O	27%	i	15µM*	21µM*	u	29%
CS(=O)(=O)c1ccc(Nc2nc(C(N)Cc3ccc(C(F)(F)F)cc3)cs2)cc1 (stereo unspecified)	x	u	18µM*	u	u	x
O=S(=O)(c1ccccc1)N(C1=NCCS1)S(=O)(=O)c1ccccc1	13%	i	2%	8%	21µM*	0%
Cc1ccccc1NC(=O)CN1C(=S)NC(C)(C)CC1C (stereo unspecified)	-1%	i	-4%	-7%	i	2%
CN(C)S(=O)(=O)c1ccc(C(=O)Nc2nnc(Cc3ccccc3)s2)cc1	u	i	u	23µM*	u	u
CCC1Nc2ncnc(N3CCc4ccccc4C3)c2N(Cc2ccc(Cl)cc2)C1=O (stereo unspecified)	u	u	-21%	-13%	i	u
CN1CCN(c2ccccc2NC(=O)COc2ccc(Br)cc2)CC1	u	i	-1%	4%	21µM*	-11%
Cc1c(C)n(CCN(C)C)c2ccc(C(=O)OCCN(C)C)cc12	-2%	i	u	u	i	26%
SMILES	MCF10A rerep	KB-3-1 cytotox	HT1080-NT tox	HT1080 IDH1KD tx	KB-V1 MDR tox	SW480 rereplic
CCOc1ccc(CCNc2ncnc3onc(-c4ccc(F)cc4)c23)cc1OCC	x	i	x	x	2.6µM*	x
C=CCn1sc(=N)c(C#N)c1N	19%	i	u	2%[9.24 µM]	i	0%
COc1ccc(S(=O)(=O)NCCc2nnc3ccc(SCC(=O)Nc4ccccc4C)nn23)cc1	x	i	x	x	i	x
O=C(CCN1CCCC1)c1cccs1	23µM*	i	-4%	1%	i	103%
O=C(NCCCN1CCOCC1)C(=O)NCC1OCCN1S(=O)(=O)c1ccc(F)cc1 (stereo unspecified)	7%	i	18%	7%	i	0%
CCOC(=O)N1CCN(S(=O)(=O)c2c(C)nn(C)c2C)CC1	7%	i	3%	0%	i	-1%
COc1cc2c(NC3CCN(C)CC3)nc(N3CCCN(C)CC3)nc2cc1OCCCN1CCOCC1	x	u	x	x	i	x
Cn1c(SCC(=O)N2c3ccccc3Sc3ccccc32)nc2ccccc21	u	i	-5%	-3%	u	u
COc1ccc(-c2cc3nc(NCc4ccc(NC(C)=O)cc4)n(C)c(=O)c3s2)cc1OC	x	i	20%	12%	i	x
CCC(C)NC(=O)C1c2ccccc2C(=O)N1Cc1cc(OC)ccc1OC (stereo unspecified)	19%	i	9%	11%	7.3µM*	1%
N/C(Cc1ccc([N+](=O)[O-])cc1)=N\OC(=O)C(c1ccccc1)c1ccccc1	6%	i	18µM*	u	i	-3%
CC1(C(=O)Nc2ccc(Cl)c(C(F)(F)F)c2)Cc2c(-c3ccc(C(N)=O)cc3)ccnc2O1 (stereo unspecified)	x	u	16µM*	16µM*	u	x
O=C(COC(=O)c1ccc(Br)o1)NCCc1ccccc1	1%	i	1%	2%	i	-1%
N/C(Cc1ccc([N+](=O)[O-])cc1)=N\OC(=O)c1ccccc1Br	0%	i	15%	15%	i	0%
CC(=O)/C(C#N)=C1\NC(=O)C(Cc2ccc(C)c(Cl)c2)S1 (stereo unspecified)	u	18µM*	-28%	u	9.2µM*	-10%
O=C(Nc1ccc2c(c1)CCC2)c1c(F)cccc1Cl	-1%	i	14%	6%	i	-1%
